# Source: PubChem BioAssay (NCATS)
# Records with an inconclusive call do not appear. Where a call stands in place of a potency, no number is given. The source made the active and inactive calls. Unless noted, calls come from the whole dose curve; as a rule, active = well fitted curve in the direction sought with a large enough effect; inconclusive = small, poorly fitted or top-dose-only effect, or another doubt; inactive = no such curve, though single readings can be large; an effect the other way counts as inactive or inconclusive.
# Legend:
# [1] = target: Protein phosphatase 1D (Homo sapiens) (UniProt O15297); assay: RapidFire Mass Spectrometry qHTS Assay for Modulators of WT P53-Induced Phosphatase 1 (WIP1) (AID 1347424);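 note: amount of dephosphorylated VEPPL-S-QETFS peptide product formed by WIP1; series mostly up to about 63 µM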
# Chain of Protein phosphatase 1D (Homo sapiens) (O15297 whole entry, looked up): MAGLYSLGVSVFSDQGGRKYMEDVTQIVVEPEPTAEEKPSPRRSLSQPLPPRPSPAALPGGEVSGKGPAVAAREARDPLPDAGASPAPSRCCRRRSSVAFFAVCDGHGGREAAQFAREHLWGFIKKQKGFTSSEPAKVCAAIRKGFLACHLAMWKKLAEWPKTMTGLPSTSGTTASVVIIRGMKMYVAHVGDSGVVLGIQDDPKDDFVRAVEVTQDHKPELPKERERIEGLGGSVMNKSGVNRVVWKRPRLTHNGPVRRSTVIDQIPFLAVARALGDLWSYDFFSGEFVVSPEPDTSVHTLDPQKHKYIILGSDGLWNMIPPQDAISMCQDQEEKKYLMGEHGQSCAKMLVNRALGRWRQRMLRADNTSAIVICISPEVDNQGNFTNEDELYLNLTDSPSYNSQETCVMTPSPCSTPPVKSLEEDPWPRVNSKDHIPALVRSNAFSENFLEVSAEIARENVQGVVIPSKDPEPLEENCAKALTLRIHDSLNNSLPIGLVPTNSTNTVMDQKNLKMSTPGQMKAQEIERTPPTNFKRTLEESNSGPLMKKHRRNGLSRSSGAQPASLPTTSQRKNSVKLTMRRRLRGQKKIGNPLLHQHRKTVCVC
# Method in brief: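 10 nM WIP1 preincubated with compounds 1 hr at room temperature in pH 7.5 Tris buffer with 30 mM MgCl2, 1 mM TCEP; 2 uM VEPPL-pS-QETFS phosphopeptide for 5 min, formic acid quench; dephosphorylated product quantified by RapidFire MS against labelled standard.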
# [2] = target: Protein phosphatase 1D (Homo sapiens) (UniProt O15297); assay: Rhodamine-PBP qHTS Assay for Modulators of WT P53-Induced Phosphatase 1 (WIP1) (AID 1347425)
# Method in brief: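 The read-out is the change in Rhodamine-PBP fluorescence (f1 - f0, ex 525/em 598 nm) as Pi is released, read each minute for 11 min. Final reaction: 5 nM WIP1, 10 uM phosphopeptide VEPPL-pS-QETFS, 10 uM Rh-PBP, 50 mM Tris-HCl pH 7.5, 30 mM MgCl2. Compound was preincubated with enzyme for 1 hour at room temperature.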
# [3] = Primary qHTS for inhibitors of SARS-S pseudo-typed particle cell entry (AID 1479145; calls by dose curve; note: nearly all actives have a fitted effect of over 45% in size)
# [4] = Primary qHTS for Huh7 cytotoxicity: counterscreen for inhibitors of MERS-S pseudotyped particle cell entry (AID 1479147; calls by dose curve)
# [5] = Primary qHTS for inhibitors of MERS-S pseudo-typed particle cell entry (AID 1479149; calls by dose curve; note: nearly all actives have a fitted effect of over 60% in size)
# [6] = Primary qHTS for Vero E6 cytotoxicity: counterscreen for inhibitors of SARS-S pseudo-typed particle cell entry (AID 1479150; calls by dose curve)
# [7] = Validation qHTS assay for inhibitors of Activation Induced Cytidine Deaminase (AID): UDG Counterscreen signal (AID 1347427)
# Method in brief: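 Counterscreen read of UDG activity (2 U/mL, 4/3x) in the FRET deamination format with AID (1 uM, 4/3x), DJC20/DJC23 substrates (250 nM, 4x), 4 h at room temperature. NaOH stop, fluorescence at 560 ex/665 em.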
# [8] = target: Single-stranded DNA cytosine deaminase (Homo sapiens) (UniProt Q9GZX7); assay: Validation qHTS assay for inhibitors of Activation Induced Cytidine Deaminase (AID): AID signal (AID 1347429)
# Chain of Single-stranded DNA cytosine deaminase (Homo sapiens) (Q9GZX7 whole entry, looked up): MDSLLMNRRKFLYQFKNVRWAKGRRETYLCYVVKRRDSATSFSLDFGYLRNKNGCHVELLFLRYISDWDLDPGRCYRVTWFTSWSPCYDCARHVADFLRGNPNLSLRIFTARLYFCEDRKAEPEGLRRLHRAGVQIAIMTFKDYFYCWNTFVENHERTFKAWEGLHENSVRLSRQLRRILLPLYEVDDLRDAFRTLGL
# Method in brief: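 Fluorescence at 540 nm excitation and 590 nm emission reports ssDNA cytosine deamination by AID, with UDG in the same well. Compound-treated reactions ran 4 hr at room temperature with DJC20/DJC23 substrate, followed by 30 min NaOH treatment.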
smiles,measurement,setting,value
CC[C@H]1C[C@@H]2C[C@H]3c4[nH]c5ccc(OC)cc5c4CCN(C2)[C@@H]13,Potency,[1],inactive
same,outcome,[2],inactive
CN1C[C@@H](NS(=O)(=O)N(C)C)C[C@@H]2c3cccc4c3c(cn4C)C[C@H]21,Potency,[1],inactive
same,outcome,[2],inactive
ClCCCN1CCN(c2cccc(Cl)c2)CC1,Potency,[1],inactive
same,outcome,[2],inactive
CC(=O)OC1(c2ccccc2)CCN(CCc2ccccc2)CC1,Potency,[1],inactive
same,outcome,[2],inactive
C[C@]12CC[C@H]3[C@@H](CC=C4C[C@@H](O)CC[C@@]43C)[C@@H]1CC[C@@H]2O,Potency,[1],inactive
same,outcome,[2],inactive
C[C@@H]1CC[C@H]2[C@@H](C)C(=O)O[C@@H]3O[C@@]4(C)CC[C@@H]1[C@]32OO4,Potency,[1],inactive
same,outcome,[2],inactive
CCCN(CCC)CCc1c[nH]c2ccccc12,Potency,[1],inactive
same,outcome,[2],inactive
CCCOC(=O)Cc1ccc(OCC(=O)N(CC)CC)c(OC)c1,Potency,[1],inactive
same,outcome,[2],inactive
CN(C)CCc1c[nH]c2cccc(O)c12,Potency,[1],inactive
same,outcome,[2],inactive
CCS(=O)(=O)C(C)(C)S(=O)(=O)CC,Potency,[1],inactive
same,outcome,[2],inactive
CN1[C@@H]2CC[C@H]1CC(OC(=O)c1cc(Cl)cc(Cl)c1)C2 (some centres undefined),Potency,[1],inactive
same,outcome,[2],inactive
Oc1ccc2[nH]cc(CCCCN3CC=C(c4ccccc4)CC3)c2c1,Potency,[1],inactive
same,outcome,[2],inactive
CCO[C@H]1O[C@@H]2OC3(C)CC[C@H]4[C@H](C)CC[C@@H]([C@H]1C)[C@@]24OO3,Potency,[1],inactive
same,outcome,[2],inactive
CC(C)=C[C@@H]1[C@@H](C(=O)OCc2coc(Cc3ccccc3)c2)C1(C)C,Potency,[1],inactive
same,outcome,[2],inactive
CN1CCc2cc(Cl)c(O)cc2[C@H]2c3ccccc3CC[C@@H]21,Potency,[1],inactive
same,outcome,[2],inactive
CCC1(c2ccccc2)CCC(=O)NC1=O (centres undefined),Potency,[1],inactive
same,outcome,[2],inactive
CN1C(=O)CN=C(c2ccccc2)c2cc(Cl)ccc21,Potency,[1],inactive
same,outcome,[2],inactive
CCC(=O)OC1(c2ccccc2)CCN(C)CC1,Potency,[1],inactive
same,outcome,[2],inactive
COP(=S)(OC)Oc1ccc(Sc2ccc(OP(=S)(OC)OC)cc2)cc1,Potency,[1],inactive
same,outcome,[2],inactive
CCN(CC)C(C)C(=O)c1ccccc1 (centres undefined),Potency,[1],inactive
same,outcome,[2],inactive
CC(Cc1ccccc1)NCc1ccccc1Cl (centres undefined),Potency,[1],inactive
same,outcome,[2],inactive
same,Potency,[3],inactive
same,Potency,[4],inactive
same,Potency,[5],inactive
same,Potency,[6],inactive
COc1ccc(C(=O)N2CCCC2=O)cc1,Potency,[1],inactive
same,outcome,[2],inactive
same,outcome,[7],inactive
same,outcome,[8],inactive
same,Potency,[3],inactive
same,Potency,[4],inactive
same,Potency,[5],inactive
same,Potency,[6],inactive
Cc1ccc(N=CN(C)C=Nc2ccc(C)cc2C)c(C)c1,Potency,[1],inactive
same,outcome,[2],inactive
same,Potency,[3],inactive
same,Potency,[4],inactive
same,Potency,[5],inactive
same,Potency,[6],inactive
COc1ccc2[nH]cc(CCN(C(C)C)C(C)C)c2c1,Potency,[1],inactive
same,outcome,[2],inactive
O=C(CCCCl)c1ccc(F)cc1,Potency,[1],inactive
same,outcome,[2],inactive
COC(=O)C1=CCCN(C)C1,Potency,[1],inactive
same,outcome,[2],inactive
same,outcome,[7],inactive
same,outcome,[8],inactive
CCC1(CC)C(=O)NC(=O)NC1=O,Potency,[1],inactive
same,outcome,[2],inactive
c1cc2c(c(N3CCNCC3)c1)OCCO2,Potency,[1],inactive
same,outcome,[2],inactive
O=C(O)Cc1ccccc1,Potency,[1],inactive
same,outcome,[2],inactive
same,Potency,[3],inactive
same,Potency,[4],inactive
same,Potency,[5],inactive
same,Potency,[6],inactive
CC(C)[N+](C)(CCC(C(N)=O)(c1ccccc1)c1ccccc1)C(C)C,Potency,[1],inactive
same,outcome,[2],inactive
same,Potency,[3],inactive
same,Potency,[4],inactive
same,Potency,[5],inactive
same,Potency,[6],inactive
CCN(CC)CCOC(=O)C(C)(c1ccccc1)c1ccccc1,Potency,[1],inactive
same,outcome,[2],inactive
O=C1NCN(c2ccccc2)C12CCN(CCCOc1ccc(F)cc1)CC2,Potency,[1],inactive
same,outcome,[2],inactive
COP(=O)(OC)C(O)C(Cl)(Cl)Cl (centres undefined),Potency,[1],inactive
same,outcome,[2],inactive
same,Potency,[3],inactive
same,Potency,[4],inactive
same,Potency,[5],inactive
same,Potency,[6],inactive
CC(Cc1ccc2c(c1)OCO2)NO (centres undefined),Potency,[1],inactive
same,outcome,[2],inactive
COc1cc(C[C@@H](C)N)c(OC)cc1Br,Potency,[1],inactive
same,outcome,[2],inactive
C1CN2CCC1CC2,Potency,[1],inactive
same,outcome,[2],inactive
C[C@]12CC[C@H]3[C@@H](CCC4=CC(=O)CC[C@@H]43)[C@@H]1CC[C@@H]2O,Potency,[1],inactive
same,outcome,[2],inactive
CCCC(C)C1(CC)C(=O)N=C(S)NC1=O (centres undefined),Potency,[1],inactive
same,outcome,[2],inactive
CCC(=O)O[C@H]1CC[C@H]2[C@@H]3CCC4=CC(=O)CC[C@]4(C)[C@H]3CC[C@]12C,Potency,[1],inactive
same,outcome,[2],inactive
same,Potency,[3],inactive
same,Potency,[4],inactive
same,Potency,[5],inactive
same,Potency,[6],inactive
CCC1(c2cccc(O)c2)CCCCN(C)C1 (centres undefined),Potency,[1],inactive
same,outcome,[2],inactive
same,Potency,[3],inactive
same,Potency,[4],inactive
same,Potency,[5],inactive
same,Potency,[6],inactive
CN(C)C(=O)Oc1cc(OC(=O)N(C)C)cc(C(O)CNC(C)(C)C)c1 (centres undefined),Potency,[1],inactive
same,outcome,[2],inactive
same,Potency,[3],inactive
same,Potency,[4],inactive
same,Potency,[5],inactive
same,Potency,[6],inactive
COc1ccc(OC)c(CC(C)N)c1 (centres undefined),Potency,[1],inactive
same,outcome,[2],inactive
